# Screening results: PubChem BioAssay, National Center for Advancing Translational Sciences (NCATS)
# ClpP mod: qHTS Assay for Activators of ClpP | purified B. subtilis ClpP, FRET peptide cleavage, 20 min | Potency, µM (doses to about 57.5 µM) | actives 1.9% (n = 340,000) | AID 651965, 2013; active means well fitted falling curve with a large enough effect; inconclusive means small, poorly fitted or top-dose-only effect; inactive means no such curve, though single readings can be large or run the other way; further: the source files actives as falling curves though it sought activators and does not explain the sign; nearly all actives have a fitted effect of over 65% in size
# Target sequence (P80244 whole entry, looked up): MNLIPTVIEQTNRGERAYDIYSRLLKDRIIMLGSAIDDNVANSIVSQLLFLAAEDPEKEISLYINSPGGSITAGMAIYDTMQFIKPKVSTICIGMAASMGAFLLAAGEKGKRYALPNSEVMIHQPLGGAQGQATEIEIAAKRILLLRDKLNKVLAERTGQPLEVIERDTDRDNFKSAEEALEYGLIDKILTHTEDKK
#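 FRET quenching reversal measured ClpP activation: 10 microg/mL B. subtilis ClpP at pH 8 with the FRET-FV decapeptide, read at 430 nm after 320 nm excitation. The 20-min minus 0-min signal was scaled between DMSO/no-enzyme wells and ADEP (5.8 microM final).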
# GLP1R cytotox: cytotoxicity counter-screen for GLP-1 receptor inverse agonists; actives 0.13% (n = 410,000); HEK293 cAMP-luciferase reporter cells, luminescence, 24 h; Potency, µM (highest dose often 38.3 µM), actives largely listed as inhibitors;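 further: loss of luciferase light is scored as toxicity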
#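 Compound-treated cells are incubated 24 hr at 37 deg C under 5% CO2 after a 12 hour attachment period, then luciferase detection reagent is added and luminescence is measured following 12 min at room temperature; lowered signal indicates toxicity.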
# GLP-1R agonist: activates the human GLP-1 receptor; AID 624172; actives 0.007% (n = 380,000); HEK293 GLP-1R CRE-luciferase, luminescence, 4-6 h; cells express a hypersensitive GLP-1R form; Potency, µM (top dose mostly 45.6 µM), usual class: activators
# Target sequence (P43220 whole entry, looked up): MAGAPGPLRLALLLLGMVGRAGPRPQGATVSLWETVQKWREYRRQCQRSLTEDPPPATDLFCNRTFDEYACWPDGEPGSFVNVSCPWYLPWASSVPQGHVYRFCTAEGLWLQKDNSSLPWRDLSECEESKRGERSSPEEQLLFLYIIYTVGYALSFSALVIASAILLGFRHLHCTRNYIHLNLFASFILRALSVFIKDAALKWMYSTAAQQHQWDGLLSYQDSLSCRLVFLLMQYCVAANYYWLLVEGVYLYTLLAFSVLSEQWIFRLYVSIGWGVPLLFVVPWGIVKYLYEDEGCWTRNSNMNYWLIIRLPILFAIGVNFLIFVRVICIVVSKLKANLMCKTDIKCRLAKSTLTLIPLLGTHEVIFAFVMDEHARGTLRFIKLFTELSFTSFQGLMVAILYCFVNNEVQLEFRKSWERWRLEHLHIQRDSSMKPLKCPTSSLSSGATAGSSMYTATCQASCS
# GLP1R inv ag: GLP-1 receptor (human) inverse agonism. actives 1.6% (n = 410,000). Potency, µM (titrated, usually from 38.3 µM), actives largely listed as inhibitors. HEK293 GLP-1R CRE-luciferase, luminescence, 24 h; GLP-1R form is constitutively active. P43220; further: nearly all actives have a fitted effect of over 55% in size
#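 Using stably transfected HEK293 (constitutively active GLP-1R, cAMP-luciferase reporter), compounds were incubated 24 hr and luciferase measured by luminescence.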
# A number is an active result; . = inactive; ? = inconclusive; / = no result shown; [ ] = another dose, or the depositor's remark. A selection: hits, their analogues and other compounds. The true share with any hit is near 3.2%. Unless noted, the call rests on the fitted dose curve; in most records, active means well fitted curve in the direction sought with a large enough effect; inconclusive means small, poorly fitted or top-dose-only effect, or another doubt; inactive means no such curve, though single readings can be large; an effect the other way counts as inactive or inconclusive.
SMILES,ClpP mod,GLP1R cytotox,GLP-1R agonist,GLP1R inv ag
CCCCOc1ccc(-c2nnn(CC(=O)Nc3ncc(CC(=O)OCC)s3)n2)cc1,.,.,.,?
NC(=O)[C@H]1O[C@@H](O)[C@H](O)[C@@H](O)[C@@H]1O,/,/,.,/
CCOc1nc(-c2ccccc2)ccc1-c1noc(COc2ccccc2)n1,?,.,.,?
Cn1c(C(O)c2ccc(Cl)cc2)nc(Cl)c1Cl (centres undefined),.,.,.,11µM
COCCCNC(=O)CC(NS(=O)(=O)c1ccc(Cl)cc1)c1ccco1 (centres undefined),.,.,.,.
Cc1cc(N2CCN(Cc3cn(C)nc3-c3cccc(Cl)c3)CC2)cc(C)n1,/,?,.,?
Cc1ccc(-c2cc(-c3ccc(C)o3)nc(N)c2C#N)cc1,22.4µM,.,.,.
O=C(C1CCCN(S(=O)(=O)c2cccs2)C1)N1CCN(c2cccc(Cl)c2)CC1 (centres undefined),.,.,.,?
CCC1CCCCN1C(=O)COc1ccc2c3c(c(=O)oc2c1)CCC3 (centres undefined),28.2µM,.,.,.
CCc1ccc(NS(=O)(=O)c2ccc3[nH]cc(C(=O)N(C)Cc4ccco4)c(=O)c3c2)cc1,.,.,.,.
CC(=O)c1ccc(OCc2cc(C(=O)N(C)CCOc3ccc(C)cc3)no2)cc1,.,.,.,10µM
Nc1ccc(C(=O)OCC(=O)Nc2ccc([N+](=O)[O-])cc2C(F)(F)F)cc1,22µM,.,.,.
Cn1c(Oc2ccc(F)cc2)c(C=O)c2ccccc21,/,.,.,10µM
O=C(Cn1c(=O)sc2ccccc21)NCc1ccccn1,.,.,.,.
CCOC(=O)c1ccccc1NC(=O)c1sc2ncn(CC)c(=O)c2c1C,.,.,/,.
CC(C)CCCC(C)N (centres undefined),/,/,.,/
CCOC(=O)C1Cn2c(nc3c(c2=O)C2(CCCC2)Cc2ccccc2-3)S1 (centres undefined),28.2µM,.,.,?
COc1ccc(C2N(c3ccc(Cl)cc3)N=C(C(C)=O)N(C)N2C(C)=O)cc1 (centres undefined),/,.,.,10µM
CC(C)C[C@@H]1NC(=O)[C@H](Cc2ccccc2)N(C)C(=O)[C@H](C)NC(=O)c2ccccc2NC(=O)[C@H](Cc2ccc(O)cc2)N(C)C1=O,.,?,.,10µM
CCOC(=O)c1c(N)sc(C(=O)Nc2ccc3c(c2)OCO3)c1C,.,?,.,5.62µM
Cc1ccc(-c2nc(-c3ccccn3)no2)cc1,.,.,.,0.891µM
COc1cc(OC)c(N(C)S(=O)(=O)c2cccc(C(=O)OCC(=O)c3c[nH]c4ccccc34)c2)cc1Cl,?,.[1.53 µM],.,?
O=C(NCc1cccc(C(F)(F)F)c1)C1CC(c2ccccc2[N+](=O)[O-])=NO1 (centres undefined),.,.,.,?
CCOc1ccc(-c2cc(C(=O)O)c3ccccc3n2)cc1,35µM,.,.,?
Cc1ccc(NC(=O)CCc2c(C)nc3cc(-c4ccccc4)nn3c2C)cc1F,28µM,.,.,.
SMILES,ClpP mod,GLP1R cytotox,GLP-1R agonist,GLP1R inv ag
Brc1ccc(/C=N/Nc2ccccc2)cc1,/,.,.,4.5µM
COCCCNC(=O)CSc1nc2c(sc3ccccc32)c(=O)n1CCCC(=O)NCCOC,.,.,/,.
COCCN1CN(S(=O)(=O)c2ccccc2)c2nc3ccccc3nc21,.,.,.,.
O=C(CSc1cn(CC(=O)N2CCOCC2)c2ccccc12)Nc1ccccc1F,.,.,/,.
Cc1ccc(Cn2c(C(=O)O)c(CNC3CCCCC3)c3ccc(C)cc32)cc1,.,.,.,.
c1coc(Cn2c(-c3ccco3)nc3ccccc32)c1,28µM,.,?,.
Cc1cc(C)cc(N(CC(=O)Nc2cccc(C)n2)S(=O)(=O)c2c(C)noc2C)c1,.,.,.,8.9µM
Cc1ccccc1-c1noc(-c2ccc(N3CCCCC3)c([N+](=O)[O-])c2)n1,.,.,/,.
CCCN(CCC)C(=O)Cn1c(=O)n(-c2ccc(OC)cc2)c(=O)c2ccc(C(=O)NCc3ccc(C)cc3)cc21,.,.,.,.
Clc1ccc(CCNC(c2nnc(-c3ccccc3)o2)c2ccccc2Cl)cc1 (centres undefined),.,.,/,?
Nc1ccc2nc(-c3ccccc3)sc2c1,?,.,.,8.9µM
N#Cc1nc(-c2ccco2)oc1N1CCN(c2ccccc2)CC1,.,.,.,.
O=C(Nc1nc2c(s1)CCCC2)c1cccs1,.,.,.,10µM
CCc1cccc(NC(=O)COC(=O)c2ccccc2OCc2ccccc2Br)c1,.,/,/,/
CCc1nc(NCCN)c(C#N)c2c1CSC(C)(C)C2,22µM,.,.,?
Cc1ccc(-c2nc(P(=O)(c3ccccc3)c3ccccc3)c(N3CCOCC3)o2)cc1,.,.,.,10µM
Cc1cc(C(=O)N[C@H](c2ccccc2)[C@@]2(C)C[C@@H]2[C@@H](C)C(=O)Nc2ccc3ccccc3c2)n(C)n1,.,.,.,10µM
COc1ccc(-c2nnc(N(C)C(=O)C3CCCO3)s2)cc1 (centres undefined),.,.,.,.
Cc1cc(C)n2ncc(C(=O)NCc3ccc(Cl)cc3)c2n1,?,.,.,.
CC(C)Cn1c(N)c(C(=O)COC(=O)c2ccccc2C(=O)c2ccccc2)c(=O)n(C)c1=O,.,.,.,?
c1ccc(Nc2nc(N3CCCC3)nc(N3CCCC3)n2)cc1,.,.,.,?
CCOC(=O)c1c(NC(=O)c2cc3nc(-c4ccc(OC)cc4)cc(C(F)(F)F)n3n2)sc2c1CCC(C)C2 (centres undefined),32µM,.,/,.
COc1ccc(C2=NC(c3ccncc3)=Nc3ccc(OC)cc3N2)cc1,.,.,/,.
NNC(=O)Cn1c(-c2ccccc2)cc2ccccc21,.,.,.,?
Cc1ccc(S(=O)(=O)Nc2ccc(Nc3nccn4c(-c5cccc(OC(F)(F)F)c5)cnc34)cc2)cc1,32µM,.,.,?
SMILES,ClpP mod,GLP1R cytotox,GLP-1R agonist,GLP1R inv ag
COc1ccc2[nH]c3c(NCCN(C(C)C)C(C)C)ncnc3c2c1,17.8µM,.,.,?
CCNC(=O)c1cc2c(=O)n3cccc(C)c3nc2n(Cc2ccc(C)cc2)c1=N,4.47µM,.,.,.
COCCn1c(SCC(=O)Nc2cc(Cl)ccc2OC)nc2c([nH]c3ccccc32)c1=O,.,.,.,.
COc1ccc(-c2nc3c4ccccc4n(CC(=O)Nc4ccc(C(C)C)cc4)c(=O)n3n2)cc1,.,.,/,.
Cc1ccc(C)c(N2CCN(c3nc4ccccc4c(=O)n3-c3ccc(Cl)cc3)CC2)c1,.,.,/,.
O=C(CSc1ccc(-c2ccc(F)cc2)nn1)N1CCCCC1,.,.,.,.
COc1ccccc1CNC(=O)C(NS(=O)(=O)c1ccc2c(c1)CCN2C(C)=O)C(C)C (centres undefined),.,.,/,.
CC(C)CC(=O)/C=C/n1c(=S)oc2ccccc21,.,?,.,.
O=C(Nc1ccccc1N1CCCCC1)c1ccco1,.,.,.,11µM
CC(C)CC(NC(=O)C1CCCCC1)C(=O)N1CCN(c2ccccn2)CC1 (centres undefined),28µM,.,.,.
